# Records with an inconclusive call do not appear. The source made the active and inactive calls. Calls follow the shape of the dose curve; as a rule, active = well fitted activation curve with a large enough effect; inconclusive = small, poorly fitted or top-dose-only effect; inactive = no such curve, though single readings can be large or run the other way.
# Assay: qHTS assay for re-activators of p53 using a Luc reporter: Hit Validation with no p53 Expressed; as to activity change, positive = activation: 0% is about no effect
# Details: p53-null cells, luciferase reporter counter-screen; series mostly up to 46.1 µM; activity change, positive = activation: at the top concentration
# Method in brief: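 Counter-screen of primary hits in a cell line not transfected with p53, in Opti-MEM with 10% FBS; compounds at several concentrations (10 mM stock, 1:5; top 46.1 µM in well), 24 h at 37 deg C, 5% CO2. Luminescence read after 10 min with Amplite reagent.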
# Potency is read from the fitted curve at half-maximal effect.
Structure (SMILES),"activity change, positive = activation",Potency
C=CCOc1c(Br)cc(CNCCCN2CCOCC2)cc1OC,-42.5% (inactive),–
CN(C)c1cccc(C(=O)NNC(=O)CN2C(=O)C3CC=CCC3C2=O)c1 (centres undefined),38.2% (inactive),–
COc1ccccc1NC(CC(=O)c1ccccc1)C(=O)OCC(=O)c1ccc(C)cc1 (centres undefined),99.4% (inactive),–
Cc1ccc(C(=O)Nc2ncc3c(n2)CC(c2ccco2)CC3=O)cc1 (centres undefined),65.3% (inactive),–
CCN1C(=O)C(=O)N(CC(=O)c2cc(C)n(C3CC3)c2C)C1=O,50% (inactive),–
O=C(COc1ccccc1Cl)Nc1ccc(Cl)cn1,80.6% (inactive),–
CC1CCC(NC(=O)C2CCN(C(=O)Nc3ccccc3)CC2)CC1 (centres undefined),9.02% (inactive),–
Fc1ccc(CCNC(=S)Nc2ccc(F)cc2)cc1,-12.1% (inactive),–
Nc1nonc1-n1nnc(C(=O)N/N=C/c2ccc(OCc3cccc(Cl)c3)cc2)c1CN1CCCCC1,56.6% (inactive),–
COc1ccccc1C(=O)NNC(=O)c1cccc(F)c1,15% (inactive),–
CC(C)(C)c1nnc(N/N=C/c2cc(Br)ccc2O)n(N)c1=O,-30.3% (inactive),–
O=C(/C=C\Nc1cccc(F)c1)c1ccc2c(c1)OCO2,-22.4% (inactive),–
CN(C)c1ccc(N=Cc2nc(-c3ccccc3)oc2OC(=O)c2cccc(Cl)c2)cc1,44.4% (inactive),–
Cc1nn(-c2ccccc2)c(/N=C/c2ccccc2O)c1-c1ccccc1,-56.3% (inactive),–
S=C(Nc1cccc(Br)c1)c1ccccc1,-20.7% (inactive),–
COc1cccc(/C=C2\Oc3ccc(O)cc3C2=O)c1O,-7.69% (inactive),–
CN(C(=O)NC(=O)C1=C(N2CCOCC2)/C(=C/c2ccccc2)CC1)S(C)(=O)=O,93.6% (inactive),–
CN(Cc1ccccc1)C(=O)CNC(=O)Cn1cnc2ccccc2c1=O,-10.4% (inactive),–
Cc1cccc(C)c1NC(=O)CC(NCc1ccco1)C(=O)O (centres undefined),29.3% (inactive),–
O=C(Nc1ccc(NC(=O)C23CC4CC(CC(C4)C2)C3)cn1)c1ccco1,12.5% (inactive),–

Structure (SMILES),"activity change, positive = activation",Potency
CCN(CC)C(=O)CNC(=S)N(CCCN1CCOCC1)Cc1cccs1,0.343% (inactive),–
Nc1ccc(-c2cnc(-c3ccc(N)cc3)nc2)cc1,1.34% (inactive),–
O=C(COc1ccc(F)cc1Cl)NC1CCCCCC1,87.9% (inactive),–
Cc1ccc(C(=O)N/N=C2\CCc3ccccc32)c(C)c1,-37.4% (inactive),–
O=C1NC(c2ccc(Br)cc2)=N/C1=C/c1ccco1,14.3% (inactive),–
O=[N+]([O-])c1ccc(/C=N/NC(=S)Nc2ccccc2F)o1,-5.46% (inactive),–
CCOc1cccc(-c2c(C(=O)N/N=C(\C)c3ccccn3)nnn2-c2nonc2N)c1,-29.5% (inactive),–
CC(C)CCn1cnc2c(cnn2-c2ccc(F)cc2)c1=O,30% (inactive),–
C#CCOc1ccc(/C=C2\SC(=S)N(Cc3cccnc3)C2=O)cc1,23.1% (inactive),–
Cc1nn2cc(-c3ccc(-c4ccccc4)cc3)nc2s1,–,731 nM (active)
C/C(=N\NC(=S)NC(C)C)c1ccc(Cl)s1,-31.2% (inactive),–
CCOC(=O)C(C(C)=O)C(c1ccc(OC)cc1)C(C(C)=O)C(=O)OCC (centres undefined),-8.98% (inactive),–
CC(=O)c1c(C)[nH]c(C(=O)OCC(=O)c2ccc(C)s2)c1C,-28.2% (inactive),–
Cc1cc(F)ccc1NC(=O)Nc1ccc2c(c1)OCO2,-27.5% (inactive),–
CCOC(=O)c1ccc(N2Cc3ccccc3C2=NC(=O)c2cccs2)cc1,40.9% (inactive),–
O=C(Nc1ccc(Cl)cc1)Nc1nnc(SCc2ccccc2)s1,-21.5% (inactive),–
COc1ccccc1C(=O)NC(=S)NNC(=O)c1sc2ccccc2c1Cl,-18.8% (inactive),–
O=C(NCCCc1ccccc1)c1cc(COc2c(F)cccc2F)on1,18.1% (inactive),–
O=C(NC(=S)NCCc1ccccc1)C1CCCCC1,-17% (inactive),–

# From PubChem BioAssay AID624331 (National Center for Advancing Translational Sciences (NCATS), 2012)
